This is an account of results in PubChem BioAssay (NCATS).

For assay [1], the target named is Cytochrome P450 1A2 (Homo sapiens) (UniProt P05177). Put plainly: p450-cyp1a2 (AID 410; calls by dose curve;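 also: -100% = full effect of reference inhibitor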). In short, it runs like this:
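Luminescent demethylation readout: Luciferin-ME (100uM, equal to Km) turned over by 20nM CYP1A2 for 60 min at room temperature after NADPH regeneration addition, following 10 min compound preincubation. Normalization used 57 uM furafylline as full inhibition.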

Assay [2] concerns the target Glucocorticoid receptor (Homo sapiens) (UniProt P04150). Kind of assay: GR-GFP Redistribution (AID 450;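 active = compounds whose dose series gives a full or clear partial fitted curve of increased nuclear translocation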; also: potency is read from the fitted curve at half-maximal effect). The conditions noted are these: U2OS GR-GFP nuclear translocation, laser cytometry, 2 h.
For assay [3] the target is unchanged. Put plainly: GR-EFC Redistribution (AID 451; calls by dose curve; also: potency is read from the fitted curve at half-maximal effect). The conditions noted are these: CHO-K1 GR-EFC translocation, beta-gal luminescence, 2 h. In short, it runs like this:
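CHO-K1 cells expressing nuclear EA and GR-ED fragments of b-gal; compounds titrated up to 46 uM final, 2 h at 37 C. GR nuclear translocation read as complemented b-gal luminescence after 1 h RT detection.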

Assay [4] concerns the target Mitogen-activated protein kinase 10 (Mus musculus) (UniProt Q61831). Put plainly: JNK3 AlphaScreen Assay (AID 530; active = well fitted curve in either direction with a large enough effect, not every such curve was filed as active;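 also: kinase came from lysate of stimulated human HepG2 cells; signal reports phosphorylation of biotinylated GST-cJun 1-79 at Ser73 with 10 µM ATP; % is scaled to controls: 0 for no effect and ±100 for the full control effect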). The gist of the method:
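Activity was read by AlphaScreen after JNK3-containing HepG2 lysate (cytokine pre-activated) phosphorylated biotinylated GST-cJun with 10 uM ATP at room temperature. Phospho-Ser73 cJun antibody with Protein-A acceptor beads provided detection.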
(In Alpha technology, singlet oxygen from a donor bead excites a nearby acceptor bead.)

Assay [5] has as its target 3',5'-cyclic-AMP phosphodiesterase 4B (Homo sapiens) (UniProt Q07343). Put plainly: qHTS Assay for Inhibitors of PDE-IV (AID 607; active = well fitted activation curve with a large enough effect in the main read-out, with a control signal flat, not every such curve was filed as active; also: % of control where 0% means no effect). The gist of the method:
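ACTOne HEK293 cells carry a modified cAMP-gated CNG channel and express endogenous PDE4; plated 1000 cells/well, compounds up to 22.9 uM final. Membrane-potential dye fluorescence (ex 535/em 590) was read; parental cells received 10 uM forskolin + 100 uM RO 20-1724.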

Assay [6] can be described thus: qHTS Assay for Lipid Storage Modulators (AID 1519; calls by dose curve; as to activity change, negative = inhibition: % is scaled to controls: 0 for no effect and ±100 for the full control effect). The conditions noted are these: Drosophila S3 cells, BODIPY lipid droplet/cell ratio, laser cytometry, cells loaded with oleic acid; for activity change, negative = inhibition: at 57.5 µM (top of the series). The gist of the method:
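Cells seeded at 5,000 per well were treated with compounds over a concentration series and loaded with oleic acid (400 uM, as added). Lipid droplet fluorescence (488 nm excitation, 500-530 nm channel) was read by laser-scanning cytometry and normalized to 20 uM Triacsin C.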

Assay [7] has as its target Ubiquitin carboxyl-terminal hydrolase 1 (Homo sapiens) (UniProt O94782). Put plainly: Inhibitors of USP1/UAF1: Pilot qHTS (AID 504865).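 Also: rhodamine fluorescence freed from ubiquitin-rhodamine substrate followed over time; top concentration of the series differs between compounds; % is scaled to controls: 0 for no effect and ±100 for the full control effect; nearly all actives have a fitted effect of over 35% in size.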 In short, it runs like this:
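USP1/UAF1 complex at 1 nM preincubated 15 min at room temperature with compound, then Ub-Rho substrate added at 150 nM final. Fluorescence (480/540 nm) read kinetically in 50 mM HEPES pH 7.8, 0.5 mM EDTA, 1 mM TCEP, 0.1 mg/ml BSA, 0.01% Tween-20.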
For orientation: In qHTS, concentration-response curves come from the screen itself.

In assay [8] the target is DNA dC->dU-editing enzyme APOBEC-3G (Homo sapiens) (UniProt Q9HC16). Kind of assay: qHTS for inhibitors of Vif-A3G interactions: Validation (AID 588379). Also: 0% is about no effect. In short, it runs like this:
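Yellow fluorescence (Ex 488, Em 500-530) of Vif-coexpressing HeLa A3G-eYFP cells, scanned by Acumen cytometer, reports blocked A3G degradation. Cells plated at 700/well overnight at 37 deg C before compound addition, then a further overnight compound incubation at 37 deg C.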

Assay [9] relates to Zika virus NS2B-NS3 protease. Kind of assay: Primary screen GU AMC qHTS for Zika virus inhibitors (AID 1347154).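 Also: 0% = no-inhibitor control and -100% = no-enzyme control; nearly all actives have a fitted effect of over 70% in size.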 In short, it runs like this:
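Unlinked Zika NS2B hydrophilic domain–NS3 protease complex at 25 nM in 10 mM Tris-HCl pH 8.0, 0.01% Tween 20, with an AMC peptide substrate. Fluorescence change (340/450 nm) over 15 min at room temperature, normalized to controls, fitted to 4-parameter Hill.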

Assay [10] is described as follows: Primary qHTS for small molecule stabilizers of the endoplasmic reticulum resident proteome: Secreted ER Calcium Modulated Protein (SERCaMP) assay (AID 1508630). Also: % is scaled to controls: 0 for no effect and ±100 for the full control effect. In short, it runs like this: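 The SH-SY5Y reporter protocol was run at 3 concentrations up to 38.3 uM (primary) or 11 concentrations (follow-up): 16 h compound, 100 nM thapsigargin for 4 h, then extracellular luciferase luminescence.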

Assay [11] concerns the target Cytochrome P450 3A4 (Homo sapiens) (UniProt P08684). Put plainly: qHTS Assay for Activators of Cytochrome P450 3A4 (AID 885). Also: nearly all actives have a fitted effect of over 65% in size. The gist of the method:
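CYP3A4 activity: Luciferin-PPXE O-dealkylation, 25uM substrate, 200mM KPO4, RT throughout. Read-out is luciferase luminescence; higher values reflect activation.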

Assay [12] has as its target Cytochrome P450 2C19 (Homo sapiens) (UniProt P33261). Put plainly: qHTS Assay for Inhibitors and Substrates of Cytochrome P450 2C19 (AID 899). Also: potency is read from the fitted curve at half-maximal effect; nearly all actives have a fitted effect of over 60% in size. In short, it runs like this: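 5 nM human CYP2C19 with 10uM Luciferin-H EGE (at KM) in 50mM KPO4, compound preincubated 10 min at 37C, then NADPH regeneration for 60 min at 37C. Luciferin read by luminescence after detection reagent; normalized to 57uM ketoconazole as full inhibition.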

Setting [13] is: measured here: cell count channel max response.
Setting [14] is: measured here: lipid channel max response.

The structures appear in SMILES notation. “And” between values parts separate entries of the source, which are not always exact repeats. Equal entries are not always repeated. Results filed as inconclusive are left out. The source made the active and inactive calls. Unless noted, calls follow the shape of the dose curve; as a rule, active = well fitted curve in the direction sought with a large enough effect; inconclusive = small, poorly fitted or top-dose-only effect, or another doubt; inactive = no such curve, though single readings can be large; an effect the other way counts as inactive or inconclusive.

Sequence of Cytochrome P450 1A2 (Homo sapiens) (P05177 whole entry, looked up): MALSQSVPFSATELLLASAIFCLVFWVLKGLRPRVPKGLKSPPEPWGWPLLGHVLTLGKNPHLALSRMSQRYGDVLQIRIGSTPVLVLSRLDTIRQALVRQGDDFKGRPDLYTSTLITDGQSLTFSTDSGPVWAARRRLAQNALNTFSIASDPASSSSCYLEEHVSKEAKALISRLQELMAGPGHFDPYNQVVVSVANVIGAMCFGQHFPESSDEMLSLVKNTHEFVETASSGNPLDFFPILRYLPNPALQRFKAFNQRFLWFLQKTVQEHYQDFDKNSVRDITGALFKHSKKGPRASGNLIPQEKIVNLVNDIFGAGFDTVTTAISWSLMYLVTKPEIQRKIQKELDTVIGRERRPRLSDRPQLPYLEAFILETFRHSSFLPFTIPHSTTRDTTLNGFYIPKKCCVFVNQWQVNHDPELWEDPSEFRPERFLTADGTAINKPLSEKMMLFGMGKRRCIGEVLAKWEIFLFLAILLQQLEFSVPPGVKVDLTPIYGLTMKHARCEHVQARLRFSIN
Sequence of DNA dC->dU-editing enzyme APOBEC-3G (Homo sapiens) (Q9HC16 whole entry, looked up): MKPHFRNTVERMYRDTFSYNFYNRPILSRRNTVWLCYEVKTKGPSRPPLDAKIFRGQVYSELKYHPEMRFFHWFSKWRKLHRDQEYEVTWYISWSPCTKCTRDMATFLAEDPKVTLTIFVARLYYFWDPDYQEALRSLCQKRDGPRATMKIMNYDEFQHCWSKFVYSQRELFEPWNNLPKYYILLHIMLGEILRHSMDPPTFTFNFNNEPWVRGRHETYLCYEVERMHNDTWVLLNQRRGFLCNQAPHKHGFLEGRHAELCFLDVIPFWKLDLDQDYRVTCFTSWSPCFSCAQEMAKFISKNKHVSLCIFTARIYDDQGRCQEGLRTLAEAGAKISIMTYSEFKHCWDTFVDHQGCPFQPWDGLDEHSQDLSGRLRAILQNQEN
Sequence of 3',5'-cyclic-AMP phosphodiesterase 4B (Homo sapiens) (Q07343 whole entry, looked up): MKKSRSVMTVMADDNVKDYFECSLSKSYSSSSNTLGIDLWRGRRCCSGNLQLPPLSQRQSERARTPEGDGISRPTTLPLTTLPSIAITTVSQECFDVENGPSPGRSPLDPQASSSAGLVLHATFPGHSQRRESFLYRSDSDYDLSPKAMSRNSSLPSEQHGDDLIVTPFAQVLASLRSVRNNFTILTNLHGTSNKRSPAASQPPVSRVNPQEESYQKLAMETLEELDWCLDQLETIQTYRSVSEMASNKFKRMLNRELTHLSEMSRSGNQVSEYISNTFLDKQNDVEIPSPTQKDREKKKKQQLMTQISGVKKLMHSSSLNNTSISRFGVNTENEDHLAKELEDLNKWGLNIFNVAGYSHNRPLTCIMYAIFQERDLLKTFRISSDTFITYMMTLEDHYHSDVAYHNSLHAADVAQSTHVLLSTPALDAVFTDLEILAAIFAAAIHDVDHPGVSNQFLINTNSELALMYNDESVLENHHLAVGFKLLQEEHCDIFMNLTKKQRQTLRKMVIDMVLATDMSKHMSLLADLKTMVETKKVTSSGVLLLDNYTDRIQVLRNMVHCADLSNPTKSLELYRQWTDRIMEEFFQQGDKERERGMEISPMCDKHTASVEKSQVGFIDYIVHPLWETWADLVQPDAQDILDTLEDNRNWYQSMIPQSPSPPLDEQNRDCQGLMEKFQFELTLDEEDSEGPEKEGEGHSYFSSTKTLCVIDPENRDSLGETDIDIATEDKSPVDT
Sequence of Ubiquitin carboxyl-terminal hydrolase 1 (Homo sapiens) (O94782 whole entry, looked up): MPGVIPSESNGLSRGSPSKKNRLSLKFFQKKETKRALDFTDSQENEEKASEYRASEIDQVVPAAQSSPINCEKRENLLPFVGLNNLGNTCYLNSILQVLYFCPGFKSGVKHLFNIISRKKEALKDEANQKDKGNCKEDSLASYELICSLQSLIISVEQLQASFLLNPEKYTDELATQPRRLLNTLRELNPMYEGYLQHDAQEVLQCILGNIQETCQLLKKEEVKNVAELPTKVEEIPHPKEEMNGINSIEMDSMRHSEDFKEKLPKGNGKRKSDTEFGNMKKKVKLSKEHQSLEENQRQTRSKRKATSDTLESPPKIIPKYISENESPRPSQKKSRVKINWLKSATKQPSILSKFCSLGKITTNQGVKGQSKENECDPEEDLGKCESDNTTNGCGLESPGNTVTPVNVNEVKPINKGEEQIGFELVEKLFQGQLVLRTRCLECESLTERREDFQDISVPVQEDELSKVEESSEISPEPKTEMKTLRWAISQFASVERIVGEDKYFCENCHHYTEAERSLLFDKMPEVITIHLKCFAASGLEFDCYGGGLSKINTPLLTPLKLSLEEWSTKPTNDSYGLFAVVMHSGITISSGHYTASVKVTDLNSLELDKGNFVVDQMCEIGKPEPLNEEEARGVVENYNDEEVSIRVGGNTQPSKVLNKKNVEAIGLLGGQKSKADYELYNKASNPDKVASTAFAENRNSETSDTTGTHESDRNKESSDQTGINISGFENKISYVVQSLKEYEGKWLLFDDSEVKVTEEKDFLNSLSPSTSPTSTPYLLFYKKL
Sequence of Glucocorticoid receptor (Homo sapiens) (P04150 whole entry, looked up): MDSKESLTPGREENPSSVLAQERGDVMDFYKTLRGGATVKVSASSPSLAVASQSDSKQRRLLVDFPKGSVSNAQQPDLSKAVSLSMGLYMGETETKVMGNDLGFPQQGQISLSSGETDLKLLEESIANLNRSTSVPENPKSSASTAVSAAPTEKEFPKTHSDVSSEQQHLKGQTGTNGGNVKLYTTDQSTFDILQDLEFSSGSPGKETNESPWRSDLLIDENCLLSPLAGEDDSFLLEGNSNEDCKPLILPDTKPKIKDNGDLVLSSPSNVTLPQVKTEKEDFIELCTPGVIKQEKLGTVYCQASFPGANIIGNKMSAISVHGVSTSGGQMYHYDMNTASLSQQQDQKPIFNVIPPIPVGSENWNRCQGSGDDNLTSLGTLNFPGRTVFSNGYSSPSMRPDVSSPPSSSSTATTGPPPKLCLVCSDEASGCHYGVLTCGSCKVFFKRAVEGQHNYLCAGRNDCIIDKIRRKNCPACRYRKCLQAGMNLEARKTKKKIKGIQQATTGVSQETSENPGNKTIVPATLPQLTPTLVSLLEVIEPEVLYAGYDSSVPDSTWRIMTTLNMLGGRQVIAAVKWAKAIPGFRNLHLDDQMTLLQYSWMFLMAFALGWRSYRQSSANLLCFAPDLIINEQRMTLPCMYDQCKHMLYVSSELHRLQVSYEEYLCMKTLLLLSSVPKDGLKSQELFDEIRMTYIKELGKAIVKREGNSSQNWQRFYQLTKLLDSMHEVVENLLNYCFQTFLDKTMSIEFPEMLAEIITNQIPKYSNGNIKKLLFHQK
Sequence of Cytochrome P450 2C19 (Homo sapiens) (P33261 whole entry, looked up): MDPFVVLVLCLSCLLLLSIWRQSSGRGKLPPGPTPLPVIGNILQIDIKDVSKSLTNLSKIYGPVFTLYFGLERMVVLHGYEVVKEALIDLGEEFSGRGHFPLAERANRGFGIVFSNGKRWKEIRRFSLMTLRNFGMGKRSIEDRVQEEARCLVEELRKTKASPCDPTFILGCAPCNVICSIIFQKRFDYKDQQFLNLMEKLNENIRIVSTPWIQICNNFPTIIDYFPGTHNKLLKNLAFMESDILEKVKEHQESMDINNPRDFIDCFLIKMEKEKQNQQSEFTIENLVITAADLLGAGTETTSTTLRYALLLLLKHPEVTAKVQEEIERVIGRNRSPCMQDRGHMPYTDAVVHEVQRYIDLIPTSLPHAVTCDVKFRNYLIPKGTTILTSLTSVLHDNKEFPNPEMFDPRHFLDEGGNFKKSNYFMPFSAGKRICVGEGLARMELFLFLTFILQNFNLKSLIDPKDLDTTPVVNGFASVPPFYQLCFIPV
Sequence of Cytochrome P450 3A4 (Homo sapiens) (P08684 whole entry, looked up): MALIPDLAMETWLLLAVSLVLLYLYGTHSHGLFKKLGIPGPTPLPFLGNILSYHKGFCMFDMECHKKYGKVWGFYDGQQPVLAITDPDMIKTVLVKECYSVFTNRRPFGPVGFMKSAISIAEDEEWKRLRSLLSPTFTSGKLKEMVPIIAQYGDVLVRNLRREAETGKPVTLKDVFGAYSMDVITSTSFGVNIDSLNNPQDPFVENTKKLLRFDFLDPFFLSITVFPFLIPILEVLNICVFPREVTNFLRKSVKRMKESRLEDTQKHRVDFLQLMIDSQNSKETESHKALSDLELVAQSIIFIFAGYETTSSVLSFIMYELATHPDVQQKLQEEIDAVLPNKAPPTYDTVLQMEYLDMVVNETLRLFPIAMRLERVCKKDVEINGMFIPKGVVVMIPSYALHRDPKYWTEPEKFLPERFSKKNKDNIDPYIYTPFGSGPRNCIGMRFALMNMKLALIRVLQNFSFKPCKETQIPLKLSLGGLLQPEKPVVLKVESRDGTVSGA

`C[C@@](N)(C(=O)O)c1ccc(S(=O)(=O)O)cc1`: the Potency entry in assay [1], in assay [4], in assay [5], in [7], in [8] and in [9] was “inactive” throughout. Moreover, the Potency result in [10] is “inactive”. For the same molecule, the Potency in [2] and in assay [3] was > 46 µM (inactive) throughout. Moreover, in assay [6], the activity change, negative = inhibition was -0.133% (inactive). Further, the max response in [6] (setting [13]) was found to be 9.59%; in assay [6] (setting [14]) it was 13.8%.
For the molecule `NC(=O)C[C@H](NC(=O)Cc1ccc(O)cc1O)C(=O)O`, the Potency result in [1], in [5], in [9] and in assay [10] was “inactive” each time. Also, the Potency in assay [2] and in [3] was > 46 µM (inactive) throughout. Besides, in assay [6], the activity change, negative = inhibition is -1.96% (inactive). Also, the max response in [6] (setting [13]) was -23.7%; in [6] (setting [14]), -24%.
Turning to `CCC(=O)O[C@H](CC(=O)O)C[N+](C)(C)C`, the Potency entry in [1], in [4], in [7], in assay [8], in assay [9] and in [10] was “inactive” throughout. In addition, in assay [2], the Potency is > 46 µM (inactive). Further, the activity change, negative = inhibition in assay [6] was 3.1% (inactive). Besides, the figures for the max response in assay [6] (setting [13]) and in assay [6] (setting [14]) were -8.23% and -5.22%, respectively.
In the case of `N[C@H](C(=O)O)c1ccc(C(=O)O)cc1`, the Potency result in assay [1], in [8], in assay [9] and in assay [10] was “inactive” in each case. Besides, the Potency in assay [2] and in assay [3] was > 46 µM (inactive) each time. In [6], the activity change, negative = inhibition was -2.07% (inactive). For the same molecule, the max response is -4.05% in assay [6] (setting [13]) and -7.12% in assay [6] (setting [14]).
Regarding `CC(=O)OCCNC(=O)c1cccnc1`, the Potency in assay [2] and in assay [3] was > 46 µM (inactive) each time. Also, the Potency result in assay [4], in assay [11], in [7], in assay [9] and in [10] was “inactive” in each case. Also, the activity change, negative = inhibition in assay [6] was 8.28% (inactive). For the same molecule, the results for the max response in assay [6] (setting [13]) and in assay [6] (setting [14]) were 15.6% and 27.8%, respectively.
As to `CC(C)C[C@H](NC(=O)N1CCCCCC1)C(=O)N[C@H](Cc1cn(C)c2ccccc12)C(=O)N[C@H](Cc1ccccn1)C(=O)O`, the Potency in assay [2] and in assay [3] was > 46 µM (inactive) each time. Moreover, the Potency result in [4], in [5], in assay [11], in assay [7], in [8] and in [9] was “inactive” throughout. The Potency result in [10] is “inactive”. The activity change, negative = inhibition in [6] was -4.14% (inactive). For the same molecule, the figures for the max response in assay [6] (setting [13]) and in assay [6] (setting [14]) were 14.7% and 9.02%, respectively.
As to `N[C@@](C(=O)O)(c1ccc(P(=O)(O)O)cc1)C1CC1`, the Potency in [2] and in [3] was > 46 µM (inactive) in each case. For the same molecule, the Potency entry in assay [4], in assay [8], in assay [9] and in [10] was “inactive” in each case. Also, in assay [6], the activity change, negative = inhibition was -7.82% (inactive). The values for the max response in assay [6] (setting [13]) and in assay [6] (setting [14]) were 3.93% and -1.11%, respectively.
In the case of `Cc1cc([C@](C)(N)C(=O)O)ccc1P(=O)(O)O`, the Potency in assay [2] and in [3] was > 46 µM (inactive) each time. Moreover, the Potency entry in assay [5], in assay [7], in assay [8], in assay [9] and in [10] was “inactive” each time. The activity change, negative = inhibition in [6] is -5.09% (inactive). Also, the results for the max response in assay [6] (setting [13]) and in assay [6] (setting [14]) were 16.7% and 13.5%, respectively.
Turning to `N[C@@H](C(=O)O)c1ccc(C(=O)O)c(C(=O)O)c1`, the Potency result in assay [1], in assay [5], in assay [8], in [9] and in assay [10] was “inactive” in each case. The Potency is > 46 µM (inactive) in [2]; > 46 µM (inactive) in [3]; 316 nM (active) and 3.16 µM (active) in assay [12]. Further, the activity change, negative = inhibition in [6] is 1.89% (inactive) and 0.925% (inactive) and 9.39% (inactive). Moreover, the max response in [6] (setting [13]) is -4.21% and -1.65% and 13.2%; in [6] (setting [14]), -0.754% and -2.49% and 18.8%.
